Experimental findings from PubChem BioAssay AID2284132 (EPA ToxCast) are described below.

Results filed as inconclusive are left out. Calls of active or inactive are those of the source. Rule for the calls: active = hit-call score of the fitted dose curve at least 0.9, where 1 is the maximum; inconclusive = response in the unintended direction; inactive = score below 0.9.

Chain of human SGK1 AGC Kinase, SGK1 (gene 6446) (O00141 whole entry, looked up): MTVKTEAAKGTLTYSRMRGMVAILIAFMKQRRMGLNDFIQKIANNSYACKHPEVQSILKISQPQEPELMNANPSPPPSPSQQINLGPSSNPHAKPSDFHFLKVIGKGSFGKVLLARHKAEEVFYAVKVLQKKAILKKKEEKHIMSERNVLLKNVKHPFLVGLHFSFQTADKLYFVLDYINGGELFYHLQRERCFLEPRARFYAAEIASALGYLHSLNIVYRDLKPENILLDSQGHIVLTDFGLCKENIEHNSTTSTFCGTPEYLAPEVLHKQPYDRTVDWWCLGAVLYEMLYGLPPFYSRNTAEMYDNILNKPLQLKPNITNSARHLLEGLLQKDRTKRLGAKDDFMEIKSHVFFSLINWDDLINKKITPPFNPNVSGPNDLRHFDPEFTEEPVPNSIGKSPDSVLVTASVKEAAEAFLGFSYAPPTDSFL

The experiment concerns the target human SGK1 AGC Kinase, SGK1 (gene 6446) (UniProt O00141). Put plainly: ERF_FR_ENZ_hSGK1: Eurofins (ERF) Enzymatic Radiometric [Km ATP] KinaseProfiler LeadHunter Assay for human SGK1 AGC Kinase. As to the method: ERF_FR_ENZ_hSGK1 is a biochemical, single-readout assay that uses extracted gene-proteins in a cell-free assay. Measurements were taken 0.5 hour after chemical dosing in a 96-well plate. See SGK1 Human AGC Kinase Enzymatic LANCE Assay [Km ATP], Cerep.ERF_FR_ENZ_hSGK1 is an assay component calculated from the ERF_FR_ENZ_hSGK1 assay. It is designed to measure enzyme activity using a type of enzyme reporter as detected by fluorescence intensity with LANCE technology.Data from the assay component ERF_FR_ENZ_hSGK1 was analyzed at the assay endpoint, ERF_FR_ENZ_hSGK1, in the positive analysis fitting direction relative to DMSO as the negative control and baseline of activity. Using a type of enzyme reporter, loss-of-signal activity can be used to understand changes in enzymatic activity as they relate to gene SGK1. To generalize the intended target to other relatable targets, this assay endpoint is annotated to the kinase intended target family, where the subfamily is serine/threonine kinase.
SGK (h) is incubated with 8 mM MOPS pH 7.0, 0.2 mM EDTA, 30 uM […], 10 mM MgAcetate and [g- 33P]-ATP (specific activity and concentration as required). The reaction is initiated by the addition of the Mg/ATP mix. After incubation for 40 minutes at room temperature, the reaction is stopped by the addition of phosphoric acid to a concentration of 0.5%. […]
In the case of `O=C(/C=C/c1ccc(O)cc1)CC(=O)/C=C/c1ccc(O)cc1`, the compound was called inactive.
